# Experimental data as given in PubChem BioAssay AID1259421 (Broad Institute, 2018).
# Where “and” joins values, the source holds several entries; their conditions need not be identical. Identical values can stand only once. In all, about 6,400 compounds went through this assay and about 610 (9.5%) were called active. Cut-off read from the data, not from the text of the source: active = activity change below about -70%; inconclusive = no clear call, values can overlap the other calls; inactive = above that. Many of the other results were omitted from the sample, so actives are more common in it than they were. Some structures have more than one record in an assay (separate samples or runs), and their calls can disagree.
# Experiment: T. gondii ME49Luc in HeLa cells, luciferase assay, 72 h, no IFN-y (AID 1259421)
# Details: stronger effect = lower value, concentration not given here
row,Structure (SMILES),"activity change, negative = inhibition"
1,Cc1nnc2n1-c1ccc(Cl)cc1C(c1ccccc1Cl)=NC2,18.7% (inactive)
2,COC1(C[S@@](=O)c2ccccc2)CCN(CCc2c[nH]c3ccc(F)cc23)CC1,22.1% (inactive)
3,Cc1ccc2c(c1)Cc1c(C(=O)NN3CCCCC3)nn(-c3ccc(Cl)cc3Cl)c1-2,-71% (active) and -58.8% (inactive)
4,FC(F)(F)c1cccc(N2CCNCC2)c1,-1.94% (inactive)
5,c1ccc2sc(C3(N4CCCC4)CCCCC3)cc2c1,3.78% (inactive)
6,Cl/C=C\C[N+]12CN3CN(CN(C3)C1)C2,5.98% (inactive)
7,CC(C)=CCCN1CCC(NC(=O)[C@](O)(c2ccccc2)C2CCCC2)CC1,1.64% (inactive)
8,C=CCN1CC[C@]23c4c5ccc(O)c4OC2C(=O)CC[C@@]3(O)[C@H]1C5 (some centres not stated),4.78% (inactive)
9,C[N+]1(C)CCc2cc3c(cc2C1[C@@H]1OC(=O)c2c1ccc1c2OCO1)OCO3 (some centres not stated),-1.51% (inactive) and 8.52% (inactive)
10,CN(C)CCc1ccc(O)cc1,15.3% (inactive) and 3.73% (inactive)
11,CCCC(C)(COC(N)=O)COC(N)=O,8.01% (inactive)
12,C/C(=C\c1csc(C)n1)[C@H]1C[C@@H]2O[C@]2(C)CCC[C@H](C)[C@H](O)[C@@H](C)C(=O)C(C)(C)[C@H](O)CC(=O)O1,-73.6% (active)
13,CC(C)C1(NC(=O)C2CC3c4cccc5[nH]cc(c45)CC3N(C)C2)OC2(O)C3CCCN3C(=O)C(Cc3ccccc3)N2C1=O (configuration not stated),-21.5% (inactive)
14,C[C@]12CCC3[C@@H](CC[C@@]45O[C@@H]4C(=O)C(C#N)C[C@]35C)C1CC[C@@H]2O (some centres not stated),-74.3% (active)
15,CC1=CC[C@@H]2[C@@H](C1)c1c(O)cc(CC#CCCCNS(C)(=O)=O)cc1OC2(C)C,17.8% (inactive)
16,Oc1ccc2c3c1OC1c4oc5ccccc5c4CC4(O)C(C2)N(CC2CC2)CCC314 (configuration not stated),-19.3% (inactive)
17,C[C@H](Cc1ccc(OCC(=O)O)cc1)NC[C@H](O)c1cccc(Cl)c1,4.02% (inactive) and 20.9% (inactive)
18,CCCCC/C=C\C/C=C\C/C=C\C/C=C\CCCC(=O)Nc1ccc(O)cc1,-78.5% (active)
19,C=CCN1CCC23c4c5ccc(O)c4OC2/C(=N\NC(=O)c2ccccc2)CCC3(O)C1C5 (configuration not stated),25.6% (inactive)
20,CC(C)(C)c1cc(C=C(C#N)C#N)cc(Br)c1O,-39.2% (inactive)
21,N#Cc1nn(-c2c(Cl)cc(C(F)(F)F)cc2Cl)c(N)c1S(=O)C(F)(F)F (configuration not stated),13.6% (inactive) and 5.34% (inactive)

row,Structure (SMILES),"activity change, negative = inhibition"
1,O=C1NC(=O)c2c1c1c3ccccc3n3c1c1c2c2ccccc2n1C1CCC3O1,-71.9% (active)
2,C/C=C(\C)C(=O)N[C@@H](c1ccccc1)[C@@H](O)C(=O)O[C@H]1C[C@@]2(O)[C@@H](OC(=O)c3ccccc3)[C@@H]3[C@]4(OC(C)=O)CO[C@@H]4C[C@H](O)[C@@]3(C)C(=O)[C@H](OC(C)=O)C(=C1C)C2(C)C,-82.1% (active)
3,COC(=O)[C@@H]1C[C@H](OC(C)=O)C(=O)[C@H]2[C@@]1(C)CC[C@H]1C(=O)O[C@H](c3ccoc3)C[C@]21C,11.7% (inactive) and 9.72% (inactive)
4,C[C@]12CC[C@H](O)C[C@H]1CC[C@@H]1[C@@H]2C[C@@H](O)[C@]2(C)[C@@H](C3=CC(=O)OC3)CC[C@]12O,-93.5% (active)
5,CC(C)(O)C(=O)Nc1ccc([N+](=O)[O-])c(C(F)(F)F)c1,5.88% (inactive)
6,CN1[C@@H]2CC[C@H]1CC(OC(=O)N1Cc3ccccc3NC1=O)C2 (some centres not stated),15% (inactive) and 8.45% (inactive)
7,Cc1cccc(C(C)c2cnc[nH]2)c1C (configuration not stated),15.9% (inactive) and 24.6% (inactive)
8,c1ccc(C2CNCc3ccccc32)cc1 (configuration not stated),5.48% (inactive)
9,CC1=C[C@H]2[C@]3(O)[C@H](C)[C@@H](O)[C@@]4(O)[C@H]([C@@H]3C=C(CO)C[C@]2(O)C1=O)C4(C)C,-3.08% (inactive)
10,C=C[C@H]1CN2CC[C@H]1C[C@@H]2[C@H](O)c1ccnc2ccccc12,-7.58% (inactive)
11,Nc1ccc([As](=O)(O)O)cc1,2.94% (inactive)
12,CCN[C@@H](C)Cc1cccc(C(F)(F)F)c1,3.99% (inactive)
13,O=C(O)C(Cl)Cl,30.7% (inactive)
14,Fc1ccc(C(OCCN2CCN(CCCc3ccccc3)CC2)c2ccc(F)cc2)cc1,-67.4% (inactive) and 5.82% (inactive)
15,O=C(O)CCCOc1ccc(Cl)cc1Cl,9.07% (inactive)
16,Cc1ccc(C[N+](C)(C)C)o1,0.893% (inactive) and 9.89% (inactive)
17,Clc1ccc(C2=CCCC3CCC2N3)cn1 (configuration not stated),12.4% (inactive) and -82.3% (active)
18,O=C(O)COc1ccc(Cl)cc1Cl,5.11% (inactive)
19,COC(=O)CN1CN(c2ccccc2)C2(CCN(Cc3cccc4ccccc34)CC2)C1=O,-6.13% (inactive)
20,N[C@H](CO)Cc1ccccc1,1.26% (inactive)
21,c1cc(Cc2cnc[nH]2)ccn1,4.56% (inactive)
